About 9,900 (2.8%) of roughly 350,000 compounds were called active. Not shown: some 15% with an inconclusive outcome. This excerpt belongs to a sample that is enriched for actives. Values without a mark were called inactive. Calls follow the shape of the dose curve; as a rule, active = well fitted activation curve with a large enough effect; inconclusive = small, poorly fitted or top-dose-only effect; inactive = no such curve, though single readings can be large or run the other way.
Test: A quantitative high throughput screen for small molecules that induce DNA re-replication in MCF 10a normal breast cells. Also: nearly all actives have a fitted effect of over 50% in size. As to activity, positive = re-replication: % of control where 0% means no effect.
Details: MCF 10A DNA re-replication, Hoechst nuclear intensity, 48 h; series mostly up to 46.1 µM; activity, positive = re-replication: at the top concentration
Potency is read from the fitted curve at half-maximal effect.

| SMILES | activity, positive = re-replication [%] | Potency |
| --- | --- | --- |
| CCc1cccc(NC(=O)COC(=O)c2cc(=O)c3ccccc3o2)c1 | -1.43 |  |
| O=C(NCc1cc(C(F)(F)F)cc(C(F)(F)F)c1)C1CC(c2cccc(F)c2)=NO1 (stereo not given) | -1.76 |  |
| O=C(CC(Cc1ccccc1)C(=O)O)NCCc1ccc2c(c1)OCO2 (stereo not given) | 2.45 |  |
| O=C(Nc1c(Br)cc2c(c1Br)Cc1ccccc1-2)C(F)(F)F | 14.3 |  |
| COc1ccc(S(=O)(=O)N2CCOCC2)cc1NC(=O)CSc1nnc(NC2CC2)s1 | 0.0251 |  |
| Cc1ccc(SCc2c(C(=O)N/N=C/C3CC=CCC3)nnn2-c2nonc2N)cc1 (stereo not given) | -2.37 |  |
| CCN(CC(=O)Nc1ccc(OC)cc1)C(=O)c1ccc(Cl)c(S(=O)(=O)N2CCCC2)c1 | 11.8 |  |
| O=C(COC(=O)COc1cccc(F)c1)NCC1CCCCC1 | 4.24 |  |
| CC(=O)c1ccc(N2CCN(C(=O)c3ccc(Cl)c(S(=O)(=O)NC4CC4)c3)CC2)c(F)c1 | 13.4 |  |
| COc1ccccc1-c1nn(Cc2ccccc2)cc1C(=O)N1CCN(c2ncccn2)CC1 | 13.2 |  |
| COc1ccc(NC(=O)Nc2cccc3cccnc23)cc1 | 0.777 |  |
| COc1ccccc1NC(=O)CSc1nc2sc3c(c2c(=O)n1-c1ccccc1)CCN(C)C3 | 0.14 |  |
| CCN(c1ccccc1)S(=O)(=O)c1ccc(C(=O)Nc2ccccc2OC)cc1 | -9.03 |  |
| Cc1noc(C)c1C(=O)OC(C)C(=O)Nc1ccc2c(c1)OCO2 (stereo not given) | -1.99 |  |
| COc1ccc(S(=O)(=O)N2CCC(C(=O)NCc3ccco3)CC2)cc1C | -0.313 |  |
| Cc1cccn2c(=O)c(/C=C(\C#N)C(N)=O)c(N3CCCCCC3)nc12 | -9.87 |  |
| O=C(OCCN1C(=O)c2ccccc2C1=O)[C@@H]1CC(O)CN1S(=O)(=O)c1ccccc1[N+](=O)[O-] (stereo not given in full) | 5.67 |  |
| COc1cc(/C=N/O)ccc1OCc1ccc([N+](=O)[O-])cc1 | 10.9 |  |
| CC(C)N(Cc1nnc(-c2ccccc2Br)o1)C(=O)c1cc(Cl)nc2ccccc12 | -0.578 |  |
| COC(=O)c1sc(-c2ccc(C(C)(C)C)cc2)cc1NC(=O)/C=C/C(=O)O |  | 16.4 µM (active) |
| CCN(C[C@H]1N[C@@](CC)(C(=O)OC)[C@H]2C(=O)N(Cc3ccccc3)C(=O)[C@@H]12)S(=O)(=O)c1ccccc1 | 0.775 |  |
| COc1ccc(C(=O)Nc2cccc(S(C)(=O)=O)c2)cc1 | 15.3 |  |
| CCC(=O)c1cc(F)ccc1OCC(=O)Nc1ccc2c(c1)OCCO2 | 13.1 |  |
| Cc1cc(-c2cccs2)nc(-n2cccc2)n1 | -0.327 |  |
| CC(=O)Nc1ccc(-c2csc(NC=C3C(=O)OC(C)(C)OC3=O)n2)cc1 | -2.67 |  |

| SMILES | activity, positive = re-replication [%] | Potency |
| --- | --- | --- |
| COc1cccc(CC(=O)Nc2nc(-c3ccc(OC)c(OC)c3)cs2)c1 | 14.9 |  |
| COc1ccccc1CSc1ncc(-c2ccc([N+](=O)[O-])cc2)[nH]1 |  | 11.6 µM (active) |
| COc1ccc(OC)c(/C(C)=N\NC(=O)c2cc3cc(Cl)ccc3n2C)c1 |  | 14.6 µM (active) |
| CCOC(=O)c1cc(C#N)c(N2CCCCC2)nc1-c1ccccc1 |  | 13 µM (active) |
| COC(C[C@@H]1O[C@@H]1C(=O)[C@H](C)OCc1ccccc1)OC | -8.59 |  |
| O=C(Nc1ccc(S(=O)(=O)N2CCOCC2)cc1)C1CCN(S(=O)(=O)c2ccc(Cl)cc2)CC1 | -0.304 |  |
| Cn1c(CO)cnc1SCc1ccccc1 | 4.65 |  |
| COc1ccc(/C=C/C(=O)Nc2c(C)nn(C)c2C)cc1COc1ccc(Br)cc1 |  | 4.61 µM (active) |
| Cc1cc(NC(=O)COc2ccc(Cl)cc2Cl)n(CCC#N)n1 | -12.1 |  |
| O=S(=O)(c1ccc(SCc2ccc(Br)cc2)nc1)N1CCOCC1 | 1.47 |  |
| Cn1c(SCC(=O)Nc2nccs2)nnc1-c1cccnc1 | -1.53 |  |
| COC(C[C@H](O)CC(=O)[C@@H](C)OCc1ccccc1)OC | -5.01 |  |
| NC(=O)c1ccccc1N(Cc1ccccc1)S(=O)(=O)c1ccccc1 | 8.11 |  |
| O=C(NCC1CCCO1)c1ccc(S(=O)(=O)Nc2ccc(F)cc2)cc1 (stereo not given) | 5.39 |  |
| O=C(N/N=C\c1cccnc1)c1cc(-c2ccccc2)nc2c(Cl)cccc12 |  | 7.31 µM (active) |
| CCCCCCc1cc2cc(-c3nnc(-c4ccccc4)o3)c(=O)oc2cc1O |  | 1.46 µM (active) |
| CCCCNc1c(-c2cccc(Sc3ccc(OC)cc3)c2)nc2ccccn12 |  | 18.4 µM (active) |
| CCN(CC)C(=O)N(CC)Cc1ccccc1 | 7.14 |  |
| CC(C)OC(=O)c1ccc(NCc2cc(O)ccc2O)cc1Cl |  | 1.64 µM (active) |
| CCN(CC)S(=O)(=O)c1ccc(NC(=O)CN(c2cccc(F)c2)S(C)(=O)=O)cc1 | 14.2 |  |
| COc1ccccc1Cc1nc(-c2ccc(C)cc2)no1 |  | 5.8 µM (active) |
| O=C(NCCC1CCCCN1S(=O)(=O)c1ccc(F)cc1)C(=O)NC1CC1 (stereo not given) | 0.164 |  |
| COC(=O)c1ccc(CNC(=O)Cn2cc(C)c(=O)[nH]c2=O)cc1 | -0.64 |  |
| N=C1c2ccccc2-c2ccccc21 | -4.5 |  |
| CC(=O)Nc1ccc(NC(=O)c2sc3nc4c(c(-c5ccc(C)cc5)c3c2N)CCC4)cc1 |  | 5.8 µM (active) |

— PubChem BioAssay AID624296 (National Center for Advancing Translational Sciences (NCATS), 2012)
